# In PMC5998130:
# Molecular target: Smad nuclear-interacting protein 1 (UniProt Q8TAD8)
# Experiment: mass-spectrometry hit list; affinity purification or IP with mass spectrometry
substance,measurement,value
"DNA-directed RNA polymerase II subunit RPB1, P24928",listed as a hit,yes
